Compound activity as filed in PubChem.
In the library only some 2.8% were active in any assay of this set; here they are far more common.
Fam108B counter = mouse Fam108B serine hydrolase inhibitors, primary screen, counter-screen for RBBP9 inhibitor project, biochemical, fluorescence polarization. recombinant Fam108B, FP-Rh probe fluorescence polarization. inhibition, % at 9.51 µM. 300,000 tested, 0.33% active. AID 1947, 2009;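 active = inhibition above the screen mean inhibition plus 3 SD, computed separately per campaign, cut at about 18% in these data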;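 note: inhibitors lower polarization as less probe binds the enzyme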
PAFAH1B3 FP inh = PAFAH1B3 enzyme inhibitors, primary screen, biochemical, fluorescence polarization, human | 340,000 tested, 0.28% active | Platelet-activating factor acetylhydrolase IB subunit alpha1 (Homo sapiens), Q15102 | inhibition, % at 3.39 µM | recombinant PAFAH1B3, FP-rhodamine probe;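 active = inhibition above the screen-wide average of all tested compounds plus 3 SD, cut at about 25% in these data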;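 note: 0% = enzyme with DMSO only and 100% = wells lacking PAFAH1B3 protein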
Target sequence (Q15102 whole entry, looked up): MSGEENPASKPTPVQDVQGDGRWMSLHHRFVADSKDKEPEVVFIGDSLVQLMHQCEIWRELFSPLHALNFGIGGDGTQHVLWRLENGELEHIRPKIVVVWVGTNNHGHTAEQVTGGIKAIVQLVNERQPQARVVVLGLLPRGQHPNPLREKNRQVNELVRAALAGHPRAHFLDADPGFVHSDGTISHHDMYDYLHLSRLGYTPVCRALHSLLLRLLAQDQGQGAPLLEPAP
PME-1 primary = PME-1 inhibitors via competitive probe labeling, primary screen, biochemical, fluorescence polarization, FP-Rh probe, HTS; Protein phosphatase methylesterase 1 (Homo sapiens), Q9Y570; recombinant PME-1; 320,000 tested, 0.53% active; inhibition, % at 5.9 µM;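 active = inhibition above the campaign mean of all compounds plus 3 SD, cut at about 26% in these data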;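 note: competitive labeling of PME-1 active site by serine hydrolase directed probe; 0% = PME-1 with DMSO and 100% = wells lacking PME-1 enzyme; inhibitors block probe labeling so polarization falls and inhibition rises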
Target sequence (Q9Y570 whole entry, looked up): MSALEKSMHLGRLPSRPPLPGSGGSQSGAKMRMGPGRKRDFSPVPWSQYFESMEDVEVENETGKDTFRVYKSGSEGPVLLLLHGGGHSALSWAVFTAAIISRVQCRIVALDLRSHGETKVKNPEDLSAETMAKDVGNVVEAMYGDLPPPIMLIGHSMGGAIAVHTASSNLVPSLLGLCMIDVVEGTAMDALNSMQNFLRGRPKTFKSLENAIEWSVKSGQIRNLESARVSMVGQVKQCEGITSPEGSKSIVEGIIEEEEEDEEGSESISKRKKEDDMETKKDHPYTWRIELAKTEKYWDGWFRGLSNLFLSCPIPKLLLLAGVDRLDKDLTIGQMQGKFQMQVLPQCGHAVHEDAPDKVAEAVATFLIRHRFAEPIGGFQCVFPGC
PAFAH2 FP inh = PAFAH2 enzyme inhibitors, primary screen, biochemical, fluorescence polarization, human. inhibition, % at 3.39 µM. 340,000 tested, 0.99% active. recombinant PAFAH2, FP-rhodamine activity probe. Platelet-activating factor acetylhydrolase 2, cytoplasmic (Homo sapiens), Q99487. AID 492956, 2010;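 active = inhibition above the mean over all tested compounds plus 3 SD, cut at about 30% in these data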;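 note: inhibitors block probe labeling of enzyme so polarization drops; 0% = enzyme with DMSO and 100% = wells lacking PAFAH2 protein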
pPAFAH FP inh = pPAFAH enzyme inhibitors, primary screen, biochemical, fluorescence polarization, human | Platelet-activating factor acetylhydrolase (Homo sapiens), Q13093 | recombinant pPAFAH, FP-rhodamine probe fluorescence polarization | inhibition, % at 3.39 µM | 330,000 tested, 1.5% active;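 active = inhibition above the mean inhibition across the screen plus 3 SD, cut at about 25% in these data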;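 note: inhibitors block binding of the rhodamine activity-based probe so polarization drops; 0% = enzyme with DMSO and 100% = wells lacking pPAFAH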
PAFAH1B2 FP inh = PAFAH1B2 enzyme inhibitors, primary screen, biochemical, fluorescence polarization, human. Platelet-activating factor acetylhydrolase IB subunit alpha2 (Homo sapiens), P68402. recombinant PAFAH1B2, FP-rhodamine activity probe. inhibition, % at 3.39 µM. 340,000 tested, 1.2% active. AID 492953, 2010;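 active = inhibition above the mean of all tested compounds plus 3 SD, cut at about 24% in these data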;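 note: 0% = enzyme with DMSO and 100% = wells lacking PAFAH1B2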
* hit, by the source's call; . = no result shown.

SMILES	Fam108B counter	PAFAH1B3 FP inh	PME-1 primary	PAFAH2 FP inh	pPAFAH FP inh	PAFAH1B2 FP inh
COc1cc(C(c2c(C(=O)O)[nH]c3ccccc23)c2c(C(=O)O)[nH]c3ccccc23)ccc1OCc1ccccc1	-3	8	-2	26	18	57*
COc1cc(CC(=O)N(C)CC(=O)Nc2cc(C)ccc2C)cc(OC)c1OC	3	3	0	-1	4	4
CC1=CCC(C(=O)O)C(C(=O)Nc2ccc(-c3nc4ccc(C)cc4s3)cc2)C1 (stereo not drawn)	-3	-4	-10	-4	34*	1
CCc1cccc(NS(=O)(=O)c2ccc3c(c2)N(C)CCO3)c1	2	2	12	7	30*	5
O=C(Nc1ccccc1Cc1ccccc1)c1ccccc1NS(=O)(=O)c1ccc(Cl)s1	13	3	6	10	16	2
O=S(=O)(c1ccc(N2CCOCC2)nc1)N(Cc1ccccn1)Cc1ccccn1	2	6	0	1	4	3
CCCCC1OC23CCCCC2C(C#N)(C#N)C1(C#N)C(=N)O3 (stereo not drawn)	4	36*	10	41*	17	30*
Cc1cc(C)cc(NC(=O)Nc2ccc(-n3ccc(C(F)(F)F)n3)cc2)c1	-4	7	-10	2	-24	49*
COc1cccc(NC(=O)CCC(=O)Nc2ccc3nc(N4CCOCC4)cc(C)c3c2)c1	2	4	-1	-5	5	3
C[C@H]1CCC[C@]2(C)C[C@H]3OC(=O)C(CN4CCCCCC4)[C@H]3C=C12 (stereo partly drawn)	2	2	2	19	7	30*
O=C(CSc1ccc(Cl)cc1)OCc1nnc(-c2ccccc2)o1	-2	9	-2	11	26*	96*
CC1CN(C(=O)CSc2nnc(CNC(=O)c3ccc(S(=O)(=O)N(C)C)cc3)o2)CC(C)O1 (stereo not drawn)	-2	-3	0	3	0	2
COc1ccc(NS(=O)(=O)c2ccc(-c3n[nH]c(=S)n3Cc3ccccc3)cc2)cc1	-2	8	3	-1	25*	16
O=C(CN1CCN(S(=O)(=O)c2ccc(Br)cc2)CC1)N/N=C/c1ccco1	0	4	-2	13	4	30*
CCC(OC(=O)c1nsc(Cl)c1Cl)C(=O)NCc1ccco1 (stereo not drawn)	-2	4	-8	-7	27*	0
N/C(=N\OC(=O)c1ccccc1Cl)c1cccc([N+](=O)[O-])c1	-3	2	-3	2	0	6
CCOC(=O)N1CC=C2C(C#N)=C(N)C(C#N)(C#N)[C@H](c3cccs3)C2C1 (stereo partly drawn)	0	8	31*	8	3	8
C[C@H](CO)N1C[C@H](C)[C@@H](CN(C)C(=O)Nc2ccc(F)cc2)Oc2ccc(NS(C)(=O)=O)cc2C1=O	.	1	.	-2	3	-2
CC1(C)CCC[C@]2(C)[C@H]3Cc4cc(O)ccc4O[C@]3(C)CC[C@@H]12	.	8	.	14	22	12
O=C(c1ccc(COc2c(F)c(F)cc(F)c2F)o1)N1CCN(c2ccc(Cl)cc2)CC1	7	6	8	12	-1	0
CCCCCC(=O)Nc1cc(S(=O)(=O)N2CCCCC2)ccc1N1CCCCC1	.	4	.	0	.	2
CCCCCOc1ccc(C2NC(=O)NC2=O)cc1 (stereo not drawn)	0	-1	-7	9	1	2
COc1ccc(/C(C)=N/Nc2cccc(C(=O)O)c2)cc1OC	2	-8	3	3	5	3
CN(CC(=O)NCc1ccc(F)cc1)Cc1ccc(Br)cc1	-2	-1	5	-4	-1	25*
Cc1noc(C)c1COc1ccc(C(=O)OCC(=O)Nc2ccc(S(N)(=O)=O)cc2)cc1	.	5	-4	-1	0	5
SMILES	Fam108B counter	PAFAH1B3 FP inh	PME-1 primary	PAFAH2 FP inh	pPAFAH FP inh	PAFAH1B2 FP inh
O=C(CCCn1c(=S)[nH]c2ccsc2c1=O)Nc1ccc2c(c1)OCCO2	2	4	-8	4	-1	4
COc1ccc2sc(-c3ccc(N(C)C)cc3)c(C#CCCO)c2c1	.	13	5	5	26*	5
Clc1ccccc1/C=C/c1ccnc2ccccc12	2	5	-14	-1	31*	3
CCCCNC(=O)c1onc(CSc2cc(C)cc(C)c2)c1C(=O)NCCCC	-6	3	-16	-5	-4	0
N/C(=N\OC(=O)CCCOc1ccccc1)c1ccccc1	-1	-1	-1	-3	2	29*
COC(=O)c1ccc(Cn2nnc3c(=O)[nH]c(C4CCN(S(=O)(=O)c5ccc(F)cc5)CC4)nc32)cc1	-4	-5	36*	-3	7	-1
C=CCn1c(SCC(=O)O)nc2sc(CC)cc2c1=O	-3	7	-2	-3	1	-1
C=CCn1c(-c2cccn(Cc3ccc(Cl)cc3Cl)c2=O)n[nH]c1=S	3	5	-1	2	-6	29*
O=[N+]([O-])c1ccc(C=Nc2ccc(Cl)c([N+](=O)[O-])c2)s1	.	16	.	60*	.	13
N=c1c(S(=O)(=O)c2ccccc2)cc2c(=O)n3ccccc3nc2n1Cc1ccco1	-2	3	7	29	26*	2
CCOc1ccc(NC(=S)N2CCN(S(=O)(=O)c3ccccc3)CC2)cc1	.	10	.	4	.	-1
OC(c1ccccc1)(c1ccccc1)c1ncc[nH]1	3	7	0	-8	-1	6
Cc1ccc(/C=C2/SC(=O)NC2=S)o1	.	45*	.	60*	.	26*
Cc1ccc(/C=N/OC(=O)c2nn(C)cc2Cl)cc1	0	2	-2	13	0	28*
C/C(CC(=O)Nc1ccc(N(C)C)cc1)=N\NC(=O)c1ccc(C(C)(C)C)cc1	2	10	-2	37*	5	9
O=C(N/N=C/c1c[nH]c2ccccc12)c1sc2ccccc2c1Cl	14	12	33*	14	25*	6
Cc1cc(/C=N/n2cnnc2)c(C)n1-c1ccc(OCc2ccc(Cl)cc2)cc1	-3	-1	-6	0	13	7
O=C1/C(=C\c2ccco2)SC(=S)N1C1CCS(=O)(=O)C1 (stereo not drawn)	1	.	0	.	23	.
Cc1ccccc1NC(=O)COC(=O)C1C2CC3OC(=O)C1C3C2 (stereo not drawn)	3	-7	-3	11	1	6
O=C(/C=C/c1ccccc1)NCCSc1ccc(Cl)cc1	-7	4	-8	2	2	29*
